In PubChem BioAssay (NCI):
The panel holds about 83,000 compounds, 20% with a hit somewhere; the sample as a whole holds those more often.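 In brief: 96-well plates, 48 h treatment, single concentration, percent growth endpoint.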 The source made the active and inactive calls. Rule for the calls: active = growth percent below 10; inactive = the rest.

Key:
Test in all cases: NCI-60 one-dose screen, 48 h (100 = growth as untreated, 0 = no growth, -100 = all killed)
Settings in all cases: 10 µM unless noted
SK-MEL-2 melanoma = system: SK-MEL-2 melanoma
EKVX NSCLC = system: EKVX NSCLC
SN12C renal = system: SN12C renal
UO-31 renal = system: UO-31 renal
TK-10 renal = system: TK-10 renal
ACHN renal = system: ACHN renal
CAKI-1 renal = system: CAKI-1 renal
A498 renal = system: A498 renal
CCRF-CEM leukemia = system: CCRF-CEM leukemia
MOLT-4 leukemia = system: MOLT-4 leukemia
SR leukemia = system: SR leukemia
RPMI-8226 leukemia = system: RPMI-8226 leukemia
OVCAR-8 ovarian = system: OVCAR-8 ovarian
OVCAR-5 ovarian = system: OVCAR-5 ovarian
OVCAR-4 ovarian = system: OVCAR-4 ovarian
SK-OV-3 ovarian = system: SK-OV-3 ovarian
IGROV1 ovarian = system: IGROV1 ovarian
OVCAR-3 ovarian = system: OVCAR-3 ovarian
NCI/ADR-RES ovarian = system: NCI/ADR-RES ovarian
HS 578T breast = system: HS 578T breast

Measured: growth

COc1cc(-c2cc(-c3cccc(OCC(=O)O)c3)[nH]c(=O)c2C#N)cc(OC)c1OC
inactive: SK-MEL-2 melanoma 132% | EKVX NSCLC 91.8% | SN12C renal 102% | UO-31 renal 81.8% | TK-10 renal 102% | ACHN renal 97% | CAKI-1 renal 82.2% | A498 renal 101% | CCRF-CEM leukemia 93.7% | MOLT-4 leukemia 85.9% | SR leukemia 83.6% | RPMI-8226 leukemia 98.6% | OVCAR-8 ovarian 102% | OVCAR-5 ovarian 96.8% | OVCAR-4 ovarian 98.2% | SK-OV-3 ovarian 100% | IGROV1 ovarian 109% | OVCAR-3 ovarian 110% | NCI/ADR-RES ovarian 104%

CC(=O)Oc1ccccc1C(=O)[Se]CC(=O)Nc1cccc(C(F)(F)F)c1
inactive: CCRF-CEM leukemia 24.6% | MOLT-4 leukemia 11.7% | SR leukemia 31.2% | RPMI-8226 leukemia 35.6% | OVCAR-4 ovarian 39.6%
active: SK-MEL-2 melanoma -21% | EKVX NSCLC -96.7% | SN12C renal -80.3% | UO-31 renal -85% | TK-10 renal -83.8% | ACHN renal -34.8% | CAKI-1 renal -74.4% | A498 renal -61% | OVCAR-8 ovarian -46.6% | OVCAR-5 ovarian -30.9% | SK-OV-3 ovarian 0.121% | IGROV1 ovarian -64.9% | OVCAR-3 ovarian -12% | NCI/ADR-RES ovarian -63.8%

COc1ccc(NC(=O)c2sc3nc(C(C)C)ccc3c2N)cc1
inactive: SK-MEL-2 melanoma 97.5% | EKVX NSCLC 43.2% | SN12C renal 74.1% | UO-31 renal 72.5% | TK-10 renal 93.1% | ACHN renal 81.2% | CAKI-1 renal 80.7% | A498 renal 84.4% | CCRF-CEM leukemia 54.6% | MOLT-4 leukemia 67.5% | SR leukemia 60% | RPMI-8226 leukemia 54.5% | OVCAR-8 ovarian 89.1% | OVCAR-5 ovarian 83.2% | OVCAR-4 ovarian 56.7% | SK-OV-3 ovarian 97.9% | IGROV1 ovarian 100% | OVCAR-3 ovarian 93.9% | NCI/ADR-RES ovarian 59.6%

COc1cc(/C=C/C(=O)c2nnn(-c3ccc(Cl)cc3)c2C)cc(OC)c1OC
inactive: SK-MEL-2 melanoma 51.3% | EKVX NSCLC 10.1% | SN12C renal 15.5% | UO-31 renal 54% | TK-10 renal 86.7% | ACHN renal 42.4% | CAKI-1 renal 43.2% | A498 renal 132% | OVCAR-8 ovarian 31.8% | OVCAR-5 ovarian 47.8% | OVCAR-4 ovarian 34.7% | SK-OV-3 ovarian 59.4% | IGROV1 ovarian 59.3% | OVCAR-3 ovarian 22.9%
active: CCRF-CEM leukemia -19.2% | MOLT-4 leukemia -10.7% | SR leukemia 5.48% | RPMI-8226 leukemia -7.65% | NCI/ADR-RES ovarian 8.27%

CNC(=O)c1cc(Oc2ccc3nc(NC(=O)Nc4cccc(OC(F)(F)F)c4)sc3c2)ccn1
active: SK-MEL-2 melanoma -20.5% | TK-10 renal -33.7% | ACHN renal -2.02% | CAKI-1 renal -8.87% | A498 renal 8.49% | OVCAR-8 ovarian 6.11% | SK-OV-3 ovarian -30.7% | NCI/ADR-RES ovarian -2.64%
inactive: EKVX NSCLC 42.8% | SN12C renal 23.4% | UO-31 renal 14.5% | CCRF-CEM leukemia 52.9% | MOLT-4 leukemia 50.9% | SR leukemia 37.3% | RPMI-8226 leukemia 51.7% | OVCAR-5 ovarian 50.6% | OVCAR-4 ovarian 30.8% | IGROV1 ovarian 28.4% | OVCAR-3 ovarian 46.2%

CC(=O)Nc1cccc(Nc2nc(NCc3ccccc3)c3ccccc3n2)c1
active: SK-MEL-2 melanoma -89.2% | EKVX NSCLC -97.6% | SN12C renal -90.2% | UO-31 renal -98.5% | TK-10 renal -96.7% | ACHN renal -100% | CAKI-1 renal -94.8% | A498 renal -99.3% | CCRF-CEM leukemia -13.8% | MOLT-4 leukemia -61% | SR leukemia -45.3% | RPMI-8226 leukemia -38.3% | OVCAR-8 ovarian -73.6% | OVCAR-5 ovarian -98.4% | OVCAR-4 ovarian -73.2% | SK-OV-3 ovarian -96.2% | IGROV1 ovarian -94.1% | OVCAR-3 ovarian -79.3% | NCI/ADR-RES ovarian -65%

CC1=C(C(=O)OCc2ccccc2)C(c2c(O)cc(O)cc2O)n2c(nc3ccccc32)N1 (stereo not drawn)
inactive: SK-MEL-2 melanoma 58% | EKVX NSCLC 54.4% | SN12C renal 74.8% | UO-31 renal 46.4% | TK-10 renal 87.9% | ACHN renal 46.6% | CAKI-1 renal 39.4% | A498 renal 102% | CCRF-CEM leukemia 38.1% | MOLT-4 leukemia 60.6% | SR leukemia 18.5% | RPMI-8226 leukemia 81.9% | OVCAR-8 ovarian 77.9% | OVCAR-5 ovarian 73.6% | OVCAR-4 ovarian 84% | SK-OV-3 ovarian 44.4% | IGROV1 ovarian 51% | OVCAR-3 ovarian 33.6% | NCI/ADR-RES ovarian 31%

O=C(N/N=C/c1ccc(-c2ccc(O)cc2)o1)c1[nH]c2ccc(Br)cc2c1-c1ccccc1
active: SK-MEL-2 melanoma 1.84% | EKVX NSCLC 8.78% | SN12C renal -57.9% | UO-31 renal 1.62% | TK-10 renal 1.67% | ACHN renal -21.7% | CAKI-1 renal 5.94% | CCRF-CEM leukemia 4.83% | MOLT-4 leukemia 0.944% | SR leukemia -9.54% | RPMI-8226 leukemia -9.92% | OVCAR-8 ovarian -33.5% | OVCAR-5 ovarian 1.22% | IGROV1 ovarian -17.3% | OVCAR-3 ovarian -41.1% | NCI/ADR-RES ovarian -12.1%
inactive: A498 renal 38.2% | OVCAR-4 ovarian 24.4% | SK-OV-3 ovarian 19.6%

CC(=O)Nc1cccc(Nc2nccc(N[C@@H](C)c3ccccc3)n2)c1
active: SR leukemia 2.48% | RPMI-8226 leukemia 8.53% | OVCAR-8 ovarian 9.3% | NCI/ADR-RES ovarian 3.58%
inactive: SK-MEL-2 melanoma 41.5% | EKVX NSCLC 16.6% | SN12C renal 15.4% | UO-31 renal 25.9% | TK-10 renal 29.1% | ACHN renal 12.7% | CAKI-1 renal 29% | A498 renal 68% | CCRF-CEM leukemia 24.9% | MOLT-4 leukemia 20.5% | OVCAR-5 ovarian 34.2% | OVCAR-4 ovarian 50.7% | SK-OV-3 ovarian 38.9% | IGROV1 ovarian 15.9% | OVCAR-3 ovarian 18%

N/C(=N\N=C\c1ccc([N+](=O)[O-])cc1)c1c(N)nc(=S)[nH]c1-c1ccc(Cl)cc1Cl
inactive: SK-MEL-2 melanoma 93.4% | EKVX NSCLC 98.9% | SN12C renal 96.1% | UO-31 renal 98.3% | TK-10 renal 142% | ACHN renal 88.9% | CAKI-1 renal 78.9% | A498 renal 160% | CCRF-CEM leukemia 106% | MOLT-4 leukemia 94% | SR leukemia 76.9% | RPMI-8226 leukemia 97.3% | OVCAR-8 ovarian 98.4% | OVCAR-5 ovarian 111% | SK-OV-3 ovarian 89.1% | IGROV1 ovarian 94.9% | OVCAR-3 ovarian 110% | HS 578T breast 87.1% | NCI/ADR-RES ovarian 105%

COc1c(F)ccc(C(=O)Nc2ccc3nc(NC(=O)C4CCCN(S(=O)(=O)c5cccc(C(F)(F)F)c5)C4)sc3c2)c1F (stereo not drawn)
inactive: SK-MEL-2 melanoma 83.8% | EKVX NSCLC 94.5% | SN12C renal 78.8% | UO-31 renal 74.8% | TK-10 renal 102% | ACHN renal 83.6% | CAKI-1 renal 83.1% | A498 renal 101% | CCRF-CEM leukemia 88.7% | MOLT-4 leukemia 44.9% | SR leukemia 38.4% | RPMI-8226 leukemia 54.4% | OVCAR-5 ovarian 101% | OVCAR-4 ovarian 74.3% | SK-OV-3 ovarian 102% | IGROV1 ovarian 77.5% | OVCAR-3 ovarian 88.1% | HS 578T breast 61.1% | NCI/ADR-RES ovarian 84.3%

CCOC(=O)COc1c(OC)c(OC)cc2oc(-c3cccc(C(=O)Nc4ccc(Cl)cc4)c3)cc(=O)c12
inactive: SK-MEL-2 melanoma 71.3% | EKVX NSCLC 62.5% | SN12C renal 58.3% | UO-31 renal 28.1% | TK-10 renal 87.7% | ACHN renal 73.1% | CAKI-1 renal 48.4% | A498 renal 82.7% | CCRF-CEM leukemia 31.1% | MOLT-4 leukemia 19.8% | SR leukemia 18.4% | RPMI-8226 leukemia 38.5% | OVCAR-8 ovarian 52% | OVCAR-4 ovarian 68.8% | SK-OV-3 ovarian 75.4% | IGROV1 ovarian 54.4% | OVCAR-3 ovarian 23.3% | HS 578T breast 49.6% | NCI/ADR-RES ovarian 36.5%

COc1ccc2oc3c4[nH]c5ccccc5c4c4c(c3c2c1)C(=O)N(C(=O)OC(C)(C)C)C4=O
active: SK-MEL-2 melanoma -46.8% | EKVX NSCLC -18.9% | SN12C renal -19.3% | UO-31 renal -12.8% | TK-10 renal -11% | ACHN renal -22.3% | CAKI-1 renal -15.3% | A498 renal -10.9% | CCRF-CEM leukemia 6.52% | MOLT-4 leukemia -28.4% | SR leukemia -5.86% | RPMI-8226 leukemia -10.4% | OVCAR-5 ovarian 6.78% | OVCAR-4 ovarian -6.75% | SK-OV-3 ovarian -25.3% | IGROV1 ovarian -1.25% | OVCAR-3 ovarian -33.7% | HS 578T breast -1.85% | NCI/ADR-RES ovarian -17.9%

C=C1CCC2C3(C)COC(c4cc(F)cc(F)c4)OC3CCC2(C)C1CC(O)C1=CCOC1=O (stereo not drawn)
inactive: SK-MEL-2 melanoma 57.2% | EKVX NSCLC 83.3% | SN12C renal 48.1% | UO-31 renal 49.6% | TK-10 renal 110% | ACHN renal 67.8% | CAKI-1 renal 60.3% | A498 renal 120% | CCRF-CEM leukemia 16.8% | MOLT-4 leukemia 33.7% | SR leukemia 28.6% | RPMI-8226 leukemia 11% | OVCAR-8 ovarian 16.2% | SK-OV-3 ovarian 102% | IGROV1 ovarian 60.1% | OVCAR-3 ovarian 61.4% | HS 578T breast 70.4% | NCI/ADR-RES ovarian 14.5%

O=C1CC(Sc2n[nH]c(-c3ccncc3)n2)C(=O)N1c1ccc(Br)cc1 (stereo not drawn)
inactive: SK-MEL-2 melanoma 116% | EKVX NSCLC 106% | SN12C renal 93.6% | UO-31 renal 88.7% | TK-10 renal 101% | ACHN renal 109% | CAKI-1 renal 99.9% | A498 renal 111% | CCRF-CEM leukemia 88.9% | MOLT-4 leukemia 115% | SR leukemia 97.4% | RPMI-8226 leukemia 94.1% | OVCAR-8 ovarian 105% | OVCAR-5 ovarian 105% | SK-OV-3 ovarian 108% | IGROV1 ovarian 112% | OVCAR-3 ovarian 114% | HS 578T breast 111% | NCI/ADR-RES ovarian 111%

O=C(CN1C(=O)/C(=C/c2ccccc2Cl)SC1=S)N1CCOCC1
inactive: SK-MEL-2 melanoma 103% | EKVX NSCLC 99.8% | SN12C renal 78.5% | UO-31 renal 66.5% | TK-10 renal 112% | ACHN renal 61.2% | CAKI-1 renal 90.9% | A498 renal 119% | CCRF-CEM leukemia 61.8% | MOLT-4 leukemia 85.9% | SR leukemia 34.3% | RPMI-8226 leukemia 58.8% | OVCAR-8 ovarian 97.1% | OVCAR-4 ovarian 78.2% | SK-OV-3 ovarian 124% | IGROV1 ovarian 107% | OVCAR-3 ovarian 77.1% | HS 578T breast 106% | NCI/ADR-RES ovarian 95.5%
